The panel holds about 83,000 compounds, 20% with a hit somewhere; the sample as a whole holds those more often.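 Plates (96-well) were seeded with cells, treated with compound at one concentration, and incubated for 48 hours before percent growth was determined.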 Unmarked numbers belong to inactive results. The source made the active and inactive calls. The calls were made as follows: active = growth percent below 10; inactive = the rest.
Tests used:
Assay in all cases: NCI-60 one-dose screen, 48 h (100 = growth as untreated, 0 = no growth, -100 = all killed)
[1] = tested on: RPMI-8226 leukemia; conditions: 10 µM unless noted
[2] = tested on: OVCAR-8 ovarian; conditions: 10 µM unless noted
[3] = tested on: OVCAR-5 ovarian; conditions: 10 µM unless noted
[4] = tested on: OVCAR-4 ovarian; conditions: 10 µM unless noted
[5] = tested on: SK-OV-3 ovarian; conditions: 10 µM unless noted
[6] = tested on: IGROV1 ovarian; conditions: 10 µM unless noted
[7] = tested on: OVCAR-3 ovarian; conditions: 10 µM unless noted
[8] = tested on: HS 578T breast; conditions: 10 µM
[9] = tested on: T-47D breast; conditions: 10 µM unless noted
[10] = tested on: BT-549 breast; conditions: 10 µM unless noted
[11] = tested on: MDA-MB-435 melanoma; conditions: 10 µM unless noted
[12] = tested on: SW-620 colon; conditions: 10 µM unless noted
[13] = tested on: MCF7 breast; conditions: 10 µM unless noted
[14] = tested on: HCT-116 colon; conditions: 10 µM unless noted
[15] = tested on: HCC-2998 colon; conditions: 10 µM unless noted
[16] = tested on: KM12 colon; conditions: 10 µM unless noted
[17] = tested on: NCI/ADR-RES ovarian; conditions: 10 µM unless noted

SMILES | growth [1] | growth [2] | growth [3] | growth [4] | growth [5] | growth [6] | growth [7] | growth [8] | growth [9] | growth [10] | growth [11] | growth [12] | growth [13] | growth [14] | growth [15] | growth [16] | growth [17]
CCC(C)C1NC(=O)c2nc(oc2-c2ccccc2)-c2csc(n2)-c2csc(n2)-c2nc(oc2C)-c2coc(n2)CNC(=O)C(C(C)CC)NC1=O (stereo unspecified) | -63.5% (active) | -62% (active) | -86.1% (active) | -80.6% (active) | -89.2% (active) | -71.5% (active) | -88% (active) | -57.3% (active) | -62.5% (active) | -78.4% (active) | -87.5% (active) | -82.6% (active) | -68.6% (active) | -59% (active) | -80.1% (active) | -73.9% (active) | 
O=C(CCCCCCc1nc2ccc(Br)cc2[nH]1)NO | -4.38% (active) | 4.11% (active) | 8.25% (active) | 24% | -41.8% (active) | -9.43% (active) | -2.31% (active) | 32.6% | -32.3% (active) | 16.4% | -10.5% (active) | -76.8% (active) | 1.84% (active) | -89.2% (active) | -51.7% (active) | -65.4% (active) | 
Cn1nc(C(F)(F)F)cc1-c1cc(Cl)c(OCc2ccc(Cl)cc2)c(-c2ccc(Cl)c(C(F)(F)F)c2)c1O | -21.8% (active) | 14.5% | 10.3% | 17.2% | -7.57% (active) | 25.9% | 7.63% (active) | -5.65% (active) |  | -0.385% (active) | 1.41% (active) | 12.2% | 3.29% (active) | -11.1% (active) | 13.6% | 7.08% (active) | 1.22% (active)
CCCCOc1ncnc2nc[nH]c12 | 95.4% | 99.4% | 103% | 102% | 107% | 124% |  | 100% | 107% | 97.6% | 111% | 108% | 96.9% | 101% | 111% |  | 105%
O=C(NC1CC1)c1ccc(-c2nc3ccc4[nH]ncc4c3c3c2CCCC3)cc1 | 50.5% | 38.8% | 75.2% | 61.6% | -7.43% (active) | 22.7% | 58% | 4.47% (active) |  | 29.5% | 11.5% | 18.7% | 38.6% |  | 51.1% | 24.4% | 72.1%
Cc1nc2ccc(Nc3nc(N4CCOCC4)nc(N4CCN(C)CC4)n3)cc2n1Cc1ccccc1 | 65.4% | 93.6% | 101% | 112% | 96.2% | 98.2% | 94.7% | 69.3% | 91.9% | 66.1% | 91% | 96.9% | 82.6% |  | 96.3% | 93.2% | 
COc1ccc([C@@H]2[C@@H](Cl)C(=O)N2c2cc(OC)c(OC)c(OC)c2)cc1C | 8.48% (active) | 14.8% | 59.7% | 39.1% | 30.4% | 31.6% |  | 47.9% | 77.7% | 6.51% (active) | -33.7% (active) | 26.7% | 20.5% | 3.33% (active) | 19.5% | 12.8% | 16%
COc1cc(NC(C)CCCN)c2ncccc2c1Oc1ccc(Cl)cc1 (stereo unspecified) | 63% | 84.8% | 84.6% | 56.3% | 98.6% |  | 60% | 70% | 76.8% | 86.2% | 90.7% | 73.5% | 71.3% | 58.3% | 49.8% | 69.2% | 77.3%
COc1ccc(C2CC(c3cccc(Nc4ccnc5cc(Cl)ccc45)c3)=NN2c2ccccc2)cc1 (stereo unspecified) | 67.9% | 76.4% | 85.6% | 118% | 80.8% | 74.8% | 92.1% | 78.3% | 50.8% | 63% | -9.41% (active) | 36.8% | 47.6% | 65.5% | 54.1% | 27.1% | 
C=CCn1c(SCC(=O)Nc2ccc(C(=O)/C=C/c3ccc(Cl)cc3)cc2)nnc1-c1ccc(Cl)cc1 | 17.2% | 87.9% | 104% | 94.8% | 92% | 79.5% | 89.1% | 84.8% | 76% | 82.5% | 96.7% | 97.9% | 43.2% | -17.8% (active) | 90.4% | 94.2% | 
F | 22.4% [6.87 mM] | 30% [6.87 mM] | 10.6% [6.87 mM] | 76.2% [6.87 mM] | 8.2% [6.87 mM] (active) | 53.5% [6.87 mM] | 71.5% [6.87 mM] |  | 18.2% [6.87 mM] | 5.2% [6.87 mM] (active) | -26.3% [6.87 mM] (active) |  | 30.7% [6.87 mM] | 8.71% [6.87 mM] (active) | 24.4% [6.87 mM] | 9.89% [6.87 mM] (active) | 8.42% [6.87 mM] (active)
N#CC1=C(N)Oc2nc[nH]c(=O)c2C1c1cccs1 (stereo unspecified) | 100% | 98.3% | 100% | 90.9% | 105% | 111% |  | 112% | 95.2% | 103% | 101% | 102% | 97.1% | 106% | 114% | 108% | 113%
Cn1c(=O)c2c3c(oc2c2ccccc21)C(=O)c1ccccc1C3=O | 51.1% | 85.3% | 120% | 4.38% (active) |  | 68.7% | 21.6% | 93.2% | 9.7% (active) | 77.4% | 104% | 86.2% | 68.4% | 71.7% | 102% | 91.5% | 76.9%
SCc1ccc(CS)cc1 | 103% | 98.4% | 95.9% | 101% | 104% | 105% | 115% |  | 101% | 92.3% | 111% | 102% |  | 100% | 101% | 114% | 109%
CC(C)c1[nH]ncc1-c1nc2ccc3[nH]ncc3c2c2c1CCCC2 | 33.9% | 37.2% | 48.7% | 75.8% | 16.5% | 21.9% |  | -1.07% (active) | 46.8% | 27.4% | 53.8% | 15.9% | 20.4% |  | 53.5% | 17.4% | 66.1%
COc1ccc(/C(=C\c2cc(OC)c(OC)c(OC)c2)C(=O)N2CCN(c3ccccc3)CC2)cc1O | 73.5% | 96.8% | 101% | 98.1% | 111% | 102% | 111% | 87.8% | 87.4% | 103% | 98.1% | 104% | 92.5% | 106% | 98.1% | 96.7% | 
Cn1nc(C(F)(F)F)cc1-c1c[nH]c(OCc2ccc(Cl)cc2)c(-c2ccc(Cl)c(C(F)(F)F)c2)c1=O | -26.6% (active) | 12.5% | 13% | 15.3% | -6.23% (active) |  | 7.83% (active) | -1.78% (active) |  | 2.51% (active) | 1.96% (active) | 12.6% | 1.28% (active) | 4.49% (active) | 13.3% | 8.85% (active) | 1.94% (active)
CC(C)CC(NC(=O)C(CCCN=C(N)N)NC(=O)OCc1ccccc1)C(=O)NC(CNC(=O)/C=C/c1ccccc1)C(C)C (stereo unspecified) | 96% | 106% | 89.3% | 95.8% | 117% | 88.3% | 105% |  | 96.2% | 107% | 97.5% | 105% | 91% | 102% | 137% | 105% | 
c1ccc(C2=Nc3ccccc3SC2)cc1 | 93.8% | 101% | 98.6% | 91.5% | 110% | 88.6% | 99.4% |  | 100% | 107% | 105% | 95.4% | 86.4% | 96.7% | 104% | 97.5% | 113%

— PubChem BioAssay (NCI)
